Source: PubChem BioAssay (Tox21)
Results filed as inconclusive are left out. Active and inactive are the calls of the source. Unless noted, calls come from the whole dose curve; as a rule, active = well fitted curve in the direction sought with a large enough effect in the repeat runs; inconclusive = weak or mixed curves; inactive = flat fitted curve, though single readings scatter.

What was measured:
[1] = qHTS assay to test for compound auto fluorescence at 535 nm (green) in HEK293 cells (AID 720680)
[2] = qHTS assay to test for compound auto fluorescence at 460 nm (blue) in HEK293 cell free culture (AID 720681)
In short: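 Blue fluorescence (Ex 405/Em 460 nm, triamterene-equivalent) was read immediately after pin transfer of compound or DMSO into medium (DMEM, 10% FBS) without cells.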

[3] = qHTS assay to test for compound auto fluorescence at 535 nm (green) in HEK293 cell free culture (AID 720682)
In short: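 Green-label autofluorescence (485 nm excitation, 535 nm emission) measured on compound added to cell-free culture medium (DMEM, 10% FBS). Output is expressed relative to fluorescein.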

[4] = qHTS assay to test for compound auto fluorescence at 590 nm (red) in HEK293 cell free culture (AID 720683)
In short: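 Red-channel autofluorescence of compounds in culture medium (DMEM, 10% FBS), no cells, measured at 540/590 nm. Rose Bengal sodium is the reference fluorophore for equivalence.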

[5] = qHTS assay to test for compound auto fluorescence at 590 nm (red) in HepG2 cell free culture (AID 720684)
In short: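 Steps: dispense MEM/10% FBS medium, no cells; pin compound or DMSO vehicle; read red channel, Ex/Em 540/590 nm. Output given as Rose Bengal sodium equivalents.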

[6] = qHTS assay to test for compound auto fluorescence at 460 nm (blue) in HepG2 cell free culture (AID 720685)
In short: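 Compound (23 nL) or DMSO pinned into cell-free MEM with 10% FBS; blue fluorescence read at 405/460 nm excitation/emission, expressed as auto-fluorescence equivalency to triamterene.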

[7] = qHTS assay to test for compound auto fluorescence at 535 nm (green) in HepG2 cell free culture (AID 720686)
[8] = qHTS assay to test for compound auto fluorescence at 460 nm (blue) in HepG2 cells (AID 720687)
In short: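 Blue-channel autofluorescence (Ex/Em 405/460 nm, triamterene-equivalent) was measured after 1 hr compound exposure at 37 C, 5% CO2. Cells were HepG2, plated overnight at 37 C in MEM plus 10% FBS.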

[9] = biological target: Glucocorticoid receptor (Homo sapiens) (UniProt P04150); assay: qHTS assay to identify small molecule agonists of the glucocorticoid receptor (GR) signaling pathway (AID 720691; active = well fitted activation curve with a large enough effect in the signal ratio in the repeat runs, not every such curve was filed as active; the % refers to the signal ratio)
Chain of Glucocorticoid receptor (Homo sapiens) (P04150 whole entry, looked up): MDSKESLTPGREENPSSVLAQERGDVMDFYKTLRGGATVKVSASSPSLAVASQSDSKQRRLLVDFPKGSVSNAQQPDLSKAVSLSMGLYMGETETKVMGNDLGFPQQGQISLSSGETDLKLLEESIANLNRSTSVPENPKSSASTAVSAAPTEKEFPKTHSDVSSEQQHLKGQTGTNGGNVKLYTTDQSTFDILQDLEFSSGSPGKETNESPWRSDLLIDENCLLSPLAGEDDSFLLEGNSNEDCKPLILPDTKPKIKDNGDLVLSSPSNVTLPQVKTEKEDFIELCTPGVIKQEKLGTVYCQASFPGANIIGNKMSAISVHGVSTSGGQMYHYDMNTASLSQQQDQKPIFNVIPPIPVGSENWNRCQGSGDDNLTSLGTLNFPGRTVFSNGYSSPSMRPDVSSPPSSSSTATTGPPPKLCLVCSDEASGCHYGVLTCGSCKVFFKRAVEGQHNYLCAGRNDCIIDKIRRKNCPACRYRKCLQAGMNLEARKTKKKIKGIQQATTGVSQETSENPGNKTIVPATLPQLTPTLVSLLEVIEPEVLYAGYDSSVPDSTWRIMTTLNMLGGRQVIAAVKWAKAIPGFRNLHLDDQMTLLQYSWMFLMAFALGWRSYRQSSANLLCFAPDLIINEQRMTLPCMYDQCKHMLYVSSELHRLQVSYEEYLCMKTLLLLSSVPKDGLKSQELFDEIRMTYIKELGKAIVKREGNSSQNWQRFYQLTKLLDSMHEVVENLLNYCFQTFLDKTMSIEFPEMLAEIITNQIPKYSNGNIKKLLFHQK
In short: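 Agonist mode in a HeLa line carrying a GRE-controlled beta-lactamase reporter. Compounds act for 18 h at 37 C before a 2 h room-temperature FRET substrate step and fluorescence reading.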

[10] = biological target: Glucocorticoid receptor (Homo sapiens) (UniProt P04150); assay: qHTS assay to identify small molecule antagonists of the glucocorticoid receptor (GR) signaling pathway (AID 720692; active = well fitted inhibition curve with a large enough effect in the signal ratio in the repeat runs, not every such curve was filed as active; the % refers to the signal ratio; note: potency is the fitted concentration of half-maximal effect)
In short: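 Cells plated, rested 4 h at 37 C/5% CO2; compounds in DMSO pin-transferred; dexamethasone added to 5 nM final; 18 h at 37 C; B/G FRET substrate added, 2 h room temperature; fluorescence measured.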
% is set by controls: 0 for no effect and ±100 for the full control effect.

N#Cc1ccncc1
inactive: outcome [1] | outcome [2] | outcome [3] | outcome [4] | outcome [5] | outcome [6] | outcome [7] | outcome [8] | outcome [9] | Potency [10]

CCOP(=O)(OCC)OP(=O)(OCC)OCC
inactive: outcome [1] | outcome [2] | outcome [3] | outcome [4] | outcome [5] | outcome [6] | outcome [8]

O=C(CCCN1CCC(n2c(=O)[nH]c3ccccc32)CC1)c1ccc(F)cc1
inactive: fluorescence, % of fluorescein [1] 0.0703% [at 18.6 µM] | fluorescence, % of fluorescent control [2] 0.0625% [at 18.6 µM] | activity change [3] -0.0154% [at 18.6 µM] | fluorescence, % of fluorescent control [4] -0.0219% [at 18.6 µM] | fluorescence, % of Rose Bengal [5] 0.463% [at 18.6 µM] | fluorescence, % of fluorescent control [6] -0.0144% [at 18.6 µM] | fluorescence, % of fluorescein control [7] 0.027% [at 18.6 µM] | fluorescence, % of fluorescent control [8] 0.0395% [at 18.6 µM] | outcome [9] | Potency [10]

CCN(CC)c1nc(C)cc(OP(=S)(OC)OC)n1
inactive: outcome [1] | outcome [2] | outcome [3] | outcome [4] | outcome [5] | outcome [6] | outcome [7] | outcome [8] | outcome [9] | Potency [10]

CCc1cc2c(s1)-n1c(C)nnc1CN=C2c1ccccc1Cl
inactive: outcome [1] | outcome [2] | outcome [3] | outcome [4] | outcome [5] | outcome [6] | outcome [7] | outcome [8] | outcome [9]
active: Potency [10] 19 µM

N#CC(O)c1ccccc1 (stereo not drawn)
inactive: outcome [1] | outcome [2] | outcome [3] | outcome [4] | outcome [5] | outcome [6] | outcome [7] | outcome [8] | outcome [9] | Potency [10]

CCOP(=S)(OCC)SCSP(=S)(OCC)OCC
inactive: outcome [1] | outcome [2] | outcome [3] | outcome [4] | outcome [5] | outcome [6] | outcome [7] | outcome [8] | outcome [9] | Potency [10]

CCOP(=S)(OCC)Oc1ncn(-c2ccccc2)n1
inactive: outcome [1] | outcome [2] | outcome [3] | outcome [4] | outcome [5] | outcome [6] | outcome [8]

O=CNC(N1CCN(C(NC=O)C(Cl)(Cl)Cl)CC1)C(Cl)(Cl)Cl (stereo not drawn)
inactive: outcome [1] | outcome [2] | outcome [3] | outcome [4] | outcome [5] | outcome [6] | outcome [7] | outcome [8] | outcome [9] | Potency [10]

Cc1ccccc1CO[C@@H]1C[C@@]2(C(C)C)CC[C@]1(C)O2
inactive: outcome [1] | outcome [2] | outcome [3] | outcome [4] | outcome [5] | outcome [6] | outcome [8]

N#CC(Cl)(Cl)Cl
inactive: outcome [1] | outcome [2] | outcome [3] | outcome [4] | outcome [5] | outcome [6] | outcome [8] | outcome [9]

O=[N+]([O-])c1cccc2cccnc12
inactive: outcome [1] | outcome [2] | outcome [3] | outcome [4] | outcome [5] | outcome [6] | outcome [7] | outcome [8] | outcome [9] | Potency [10]

CNC(=O)Oc1ccc(N(C)C)c(C)c1
inactive: outcome [1] | outcome [2] | outcome [3] | outcome [4] | outcome [5] | outcome [6] | outcome [7] | outcome [8] | outcome [9] | Potency [10]

NC(=S)C(N)=S
inactive: outcome [1] | outcome [2] | outcome [3] | outcome [4] | outcome [5] | outcome [6] | outcome [8]

N#CC(CCc1ccc(Cl)cc1)(Cn1cncn1)c1ccccc1 (stereo not drawn)
active: Potency [10] 49 µM
inactive: outcome [1] | outcome [2] | outcome [3] | outcome [4] | outcome [5] | outcome [6] | outcome [7] | outcome [8]

O=C(O)c1cccc(Cl)c1
inactive: outcome [1] | outcome [2] | outcome [3] | outcome [4] | outcome [5] | outcome [6] | outcome [8]

CC1CN1P(=O)(N1CC1C)N1CC1C (stereo not drawn)
inactive: outcome [1] | outcome [2] | outcome [3] | outcome [4] | outcome [5] | outcome [6] | outcome [8]

O=C(Cc1ccccc1)OCc1ccccc1
inactive: outcome [1] | outcome [2] | outcome [3] | outcome [4] | outcome [5] | outcome [6] | outcome [7] | outcome [8] | outcome [9] | Potency [10]

CS(=O)(=O)c1cc(C(F)(F)F)ccc1C(=O)c1cnoc1C1CC1
inactive: outcome [1] | outcome [2] | outcome [3] | outcome [4] | outcome [5] | outcome [6] | outcome [7] | outcome [8] | outcome [9] | Potency [10]

CC1CCC(=O)O1 (stereo not drawn)
inactive: outcome [1] | outcome [2] | outcome [3] | outcome [4] | outcome [5] | outcome [6] | outcome [7] | outcome [8] | outcome [9] | Potency [10]

CNC(=O)Oc1c(C(C)(C)C)cc(C)cc1C(C)(C)C
inactive: outcome [1] | outcome [2] | outcome [3] | outcome [4] | outcome [5] | outcome [6] | outcome [8]

CCOP(=O)(N=C1SCCS1)OCC
inactive: outcome [1] | outcome [2] | outcome [3] | outcome [4] | outcome [5] | outcome [6] | outcome [8] | outcome [9] | Potency [10]

ClC(Cl)Br
inactive: outcome [1] | outcome [2] | outcome [3] | outcome [4] | outcome [5] | outcome [6] | outcome [8] | outcome [9]

CC(C)(C)C(=O)C(Oc1ccc(Cl)cc1)n1cncn1 (stereo not drawn)
inactive: outcome [1] | outcome [2] | outcome [3] | outcome [4] | outcome [5] | outcome [6] | outcome [7] | outcome [8] | outcome [9] | Potency [10]

CCCCc1c(C)nc(NCC)[nH]c1=O
inactive: outcome [1] | outcome [2] | outcome [3] | outcome [4] | outcome [5] | outcome [6] | outcome [7] | outcome [8] | outcome [9] | Potency [10]

Nc1cc2c3c(c1)C(c1ccccc1)=N[C@@H](NC(=O)c1cccnc1)C(=O)N3CC2
inactive: outcome [1] | outcome [2] | outcome [3] | outcome [4] | outcome [5] | outcome [6] | outcome [7] | outcome [8] | outcome [9] | Potency [10]
